According to PubChem BioAssay (EPA / NIEHS):
“And” between values parts separate entries of the source, which are not always exact repeats. Equal entries are not always repeated. Results filed as inconclusive are left out. A structure can be active in one record and inactive in another. The source made the active and inactive calls. The calls were made as follows, unless noted: active = hit-call score of the fitted dose curve at least 0.9, where 1 is the maximum; inconclusive = response in the unintended direction; inactive = score below 0.9.

How the values were obtained:
[1] = biological target: Cellular tumor antigen p53 (Homo sapiens) (UniProt P04637); assay: TOX21_p53_BLA_p3_ratio: Tox21 HCT-116 p53 Agonism Beta-lactamase Assay, Ratio, Phase 3 (AID 2283596)
Chain of Cellular tumor antigen p53 (Homo sapiens) (P04637 whole entry, looked up): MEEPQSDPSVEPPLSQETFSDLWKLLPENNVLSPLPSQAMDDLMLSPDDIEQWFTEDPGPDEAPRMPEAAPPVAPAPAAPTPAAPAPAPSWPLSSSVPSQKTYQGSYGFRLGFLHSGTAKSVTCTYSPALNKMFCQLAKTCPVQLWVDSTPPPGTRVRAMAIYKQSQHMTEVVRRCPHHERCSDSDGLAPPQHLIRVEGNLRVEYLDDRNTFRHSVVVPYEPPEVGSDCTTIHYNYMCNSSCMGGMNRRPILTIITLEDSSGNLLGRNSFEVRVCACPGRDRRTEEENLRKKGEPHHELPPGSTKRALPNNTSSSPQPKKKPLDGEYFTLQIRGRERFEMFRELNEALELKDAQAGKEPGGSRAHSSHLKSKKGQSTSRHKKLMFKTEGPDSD
Method in brief: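 Cells were seeded at 4000/well, rested 5 h at 37C, then dosed with DMSO compound solutions (217-fold dilution) for 16 h. CCF4-AM substrate was loaded for 2 h at room temperature, and the 460/530 nm emission ratio was fitted for gain of signal versus DMSO.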

[2] = TOX21_p53_BLA_p4_viability: Viability Assessment in the Tox21 HCT-116 p53 Agonism Beta-lactamase Assay, Phase 4 (AID 2283597);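 also: hits lower the luminescence signal meaning cytotoxicity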
Method in brief: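 ATP content by CellTiter-Glo luminescence, 30 min RT, read after the beta-lactamase ratio step. Cells: HCT116, 4000/well, compound added after 5 h, exposure 16 h at 37C. Signal loss = reduced viability.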

[3] = TOX21_p53_BLA_p5_viability: Viability Assessment in the Tox21 HCT-116 p53 Agonism Beta-lactamase Assay, Phase 5 (AID 2283600)
Method in brief: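 ATP luminescence (CellTiter-Glo, 30 min, RT) served as the viability read-out, with loss of signal indicating cytotoxicity. Compounds in DMSO were pinned at a 217-fold dilution onto 4000 cells/well and incubated 16 h, 37C.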

[4] = biological target: Cellular tumor antigen p53 (Homo sapiens) (UniProt P04637); assay: TOX21_p53_BLA_p4_ratio: Tox21 HCT-116 p53 Agonism Beta-lactamase Assay, Ratio, Phase 4 (AID 2283601)
Method in brief: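 Signal is the blue/green (460nm/530nm) ratio of cleaved versus uncleaved CCF4-AM substrate, read after 2 h substrate loading. Cells were HCT116 carrying the p53-responsive beta-lactamase reporter, dosed 16 h at 37C, 5% CO2; CellTiter-Glo measured in parallel.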

[5] = Tanguay_ZF_120hpf_MORT_legacy: (Legacy) Oregon State University Tanguay Lab 120 Hour Post-fertilization zebrafish Assay for Mortality (AID 2283633);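 as to AC50: fitted as increase in binary mortality versus DMSO negative control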
Method in brief: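 Brightfield scoring of embryo death (binary) at 24 and 120 hpf; static exposure 6–120 hpf, 28C, sealed and foil-covered. Pronase-dechorionated 5D wild-type larvae, single embryo per well. DMSO 0.64% v/v; trimethyltin chloride 5uM positive control.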

[6] = Tanguay_ZF_120hpf_YSE_legacy: (Legacy) Oregon State University Tanguay Lab 120 Hour Post-fertilization zebrafish Assay for Yolk Sac Edema (AID 2283634);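 as to AC50: actives raise the incidence of yolk sac edema above the DMSO baseline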
Method in brief: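 Binary brightfield scoring of yolk sac edema at 120 hpf; DMSO baseline, gain-of-signal fitting. Dechorionated 5D larvae, one per well, static exposure 6–120 hpf, 28C, 0.64% DMSO. Dead embryos not scored.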

[7] = Tanguay_ZF_120hpf_AXIS_legacy: (Legacy) Oregon State University Tanguay Lab 120 Hour Post-fertilization zebrafish Assay for Body Axis Malformation (AID 2283635);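 as to AC50: potency for an increased fraction of larvae scored with body axis malformation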
Method in brief: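 Embryos: 5D wild-type, pronase-dechorionated 4 hpf; static exposure 6–120 hpf, 28C, sealed, dark, 1 embryo/well, 0.64% DMSO. 120 hpf axis malformation scored present/absent; dead embryos excluded. Analysed as gain of signal vs DMSO.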

[8] = Tanguay_ZF_120hpf_EYE_legacy: (Legacy) Oregon State University Tanguay Lab 120 Hour Post-fertilization zebrafish Assay for Eye Malformation (AID 2283636);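 also: binary presence or absence of eye malformation scored by brightfield in 120 hpf larvae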
Method in brief: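 Binary brightfield scoring of eye defects at 120 hpf after static exposure from 6 hpf of single pronase-dechorionated wild-type embryos (28C, 0.64% DMSO). Non-mortality endpoints omitted where embryos died; fit vs DMSO.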

[9] = Tanguay_ZF_120hpf_JAW_legacy: (Legacy) Oregon State University Tanguay Lab 120 Hour Post-fertilization zebrafish Assay for Jaw Malformation (AID 2283638);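 as to AC50: active means more embryos with jaw malformation than DMSO controls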
Method in brief: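 Binary jaw-malformation calls at 120 hpf by brightfield imaging; DMSO (0.64% v/v) = baseline. Embryos: 5D wild-type, pronase-dechorionated, one per well from 6 hpf, static exposure, 28C, sealed, dark.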

[10] = Tanguay_ZF_120hpf_OTIC_legacy: (Legacy) Oregon State University Tanguay Lab 120 Hour Post-fertilization zebrafish Assay for Otic Vesicle Malformation (AID 2283639)
Method in brief: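 Binary scoring of otic vesicle defects at 120 hpf in zebrafish (Tropical 5D) held under static exposure at 28C, sealed and shaded, with final DMSO 0.64%. Embryos dying by 24 or 120 hpf excluded; fitted positively against DMSO.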

[11] = Tanguay_ZF_120hpf_PE_legacy: (Legacy) Oregon State University Tanguay Lab 120 Hour Post-fertilization zebrafish Assay for Pericardial Edema (AID 2283640);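 as to AC50: potency for increased incidence of pericardial edema versus DMSO baseline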
Method in brief: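 Static waterborne exposure, 5D wild-type embryos, 28C, to 120 hpf; final DMSO 0.64% (vol/vol). Binary PE call at 120 hpf by brightfield; fitted upward vs DMSO baseline. 5uM trimethyltin chloride as positive control.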

[12] = Tanguay_ZF_120hpf_BRAI_legacy: (Legacy) Oregon State University Tanguay Lab 120 Hour Post-fertilization zebrafish Assay for Brain Malformation (AID 2283641)
Method in brief: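 Read-out: binary brain morphology call at 120 hpf (brightfield), fitted in gain-of-signal direction vs DMSO. Wild-type Tropical 5D embryos, static exposure, 28C, 0.64% DMSO final; 5uM trimethyltin chloride as positive control.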

[13] = Tanguay_ZF_120hpf_SOMI_legacy: (Legacy) Oregon State University Tanguay Lab 120 Hour Post-fertilization zebrafish Assay for Somite Malformation (AID 2283647)
Method in brief: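 Binary brightfield scoring of somite defects at 120 hpf in 5D wild-type larvae; one dechorionated embryo per well, static exposure from 6 hpf, 28C, sealed and dark. Final DMSO 0.64%; trimethyltin chloride 5uM positive control.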

[14] = Tanguay_ZF_120hpf_CFIN_legacy: (Legacy) Oregon State University Tanguay Lab 120 Hour Post-fertilization zebrafish Assay for Caudal Fin Malformation (AID 2283649)
Method in brief: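 Dechorionated 5D wild-type zebrafish, static exposure 6–120 hpf, 28C, sealed and dark, 0.64% v/v DMSO final. Binary fin-malformation call at 120 hpf, brightfield; gain of signal vs DMSO baseline.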

[15] = Tanguay_ZF_120hpf_PIG_legacy: (Legacy) Oregon State University Tanguay Lab 120 Hour Post-fertilization zebrafish Assay for Pigmentation Malformation (AID 2283650)
Method in brief: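 Pigment malformation recorded as a binary call at 120 hpf in zebrafish (Tropical 5D) exposed singly from 6 hpf after pronase dechorionation. Static, sealed, 28C exposure, 0.64% DMSO; mortality excludes scoring; positive-direction fit against DMSO.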

[16] = Tanguay_ZF_120hpf_CIRC_legacy: (Legacy) Oregon State University Tanguay Lab 120 Hour Post-fertilization zebrafish Assay for Circulatory Malformation (AID 2283651)
Method in brief: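 Binary circulatory malformation call at 120 hpf by brightfield imaging of zebrafish larvae; chorion removed at 4 hpf, static exposure from 6 hpf in sealed dark plates at 28C, final DMSO 0.64%; non-mortality endpoints skipped if embryo died.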

[17] = biological target: Cellular tumor antigen p53 (Homo sapiens) (UniProt P04637); assay: TOX21_p53_BLA_p5_ratio: Tox21 HCT-116 p53 Agonism Beta-lactamase Assay, Ratio, Phase 5 (AID 2283599)
Method in brief: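 Beta-lactamase reporter ratio (blue 460 nm over green 530 nm, 405 nm excitation) after 2 h CCF4-AM loading, in HCT-116 cells exposed 16 h at 37 C to compounds pinned at 217-fold dilution. Increases relative to DMSO baseline scored.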

[18] = Tanguay_ZF_120hpf_SNOU_legacy: (Legacy) Oregon State University Tanguay Lab 120 Hour Post-fertilization zebrafish Assay for Snout Malformation (AID 2283637)
Method in brief: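 Binary snout-malformation call at 120 hpf in wild-type 5D embryos, chorion removed by pronase, under static exposure from 6 hpf at 28C (0.64% DMSO). Embryos dying by 24 or 120 hpf excluded.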

[19] = read-out: kallikrein-3 (KLK3), KLK3 (gene 354); assay: LTEA_HepaRG_KLK3: Life Technologies and Expression Analysis (LTEA) Assay for kallikrein-3 (KLK3) using HepaRG (AID 2283652; active = hit-call score of the fitted dose curve at least 0.9, where 1 is the maximum; inactive = score below 0.9); conditions: mRNA level, 48 h; actives raise or lower the signal
Method in brief: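 KLK3 transcript levels were measured by TaqMan qRT-PCR with normalisation to three housekeeping genes. HepaRG cultures received chemicals for 48 h at up to 100 uM (half-log, 8 points, 0.5% DMSO vehicle), fitted in both directions against DMSO.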

[20] = Tanguay_ZF_120hpf_PFIN_legacy: (Legacy) Oregon State University Tanguay Lab 120 Hour Post-fertilization zebrafish Assay for Pectoral Fin Malformation (AID 2283648);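 also: each larva judged yes or no for fin defect by brightfield with dead larvae skipped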
Method in brief: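 Pectoral fin malformation was recorded as a binary endpoint at 120 hpf in wild-type Tropical 5D larvae, which had been dechorionated and exposed statically from 6 hpf at 28C in 0.64% DMSO. Dead embryos were excluded.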

CNC(=O)ON=CC(C)(C)SC
outcome [1]: inactive
outcome [2]: inactive
outcome [3]: inactive
outcome [4]: inactive
outcome [5]: inactive
AC50 [6]: 3.47 µM (active)
AC50 [7]: 2.31 µM (active)
outcome [8]: inactive
outcome [9]: inactive
outcome [10]: inactive
AC50 [11]: 2.81 µM (active)
outcome [12]: inactive
outcome [13]: inactive
outcome [14]: inactive
outcome [15]: inactive
outcome [16]: inactive

CCCC1COC(Cn2cncn2)(c2ccc(Cl)cc2Cl)O1 (stereo unspecified)
outcome [1]: inactive
outcome [2]: inactive
outcome [3]: inactive
outcome [4]: inactive
outcome [5]: inactive
AC50 [6]: 33.9 µM (active)
AC50 [8]: 26.9 µM (active)
AC50 [9]: 25.2 µM (active)
outcome [10]: inactive
AC50 [11]: 30.4 µM (active)
AC50 [12]: 30.2 µM (active)
outcome [13]: inactive
outcome [14]: inactive
outcome [15]: inactive
outcome [16]: inactive

CCOP(=S)(OCC)SCn1c(=O)oc2cc(Cl)ccc21
outcome [1]: inactive
outcome [2]: inactive
outcome [17]: inactive
outcome [3]: inactive
outcome [4]: inactive
outcome [5]: inactive
outcome [6]: inactive
outcome [8]: inactive
outcome [10]: inactive
outcome [12]: inactive
outcome [13]: inactive
outcome [15]: inactive
outcome [16]: inactive

CO/C=C(/C(=O)OC)c1ccccc1Oc1cc(Oc2ccccc2C#N)ncn1
outcome [1]: inactive
outcome [2]: inactive
outcome [3]: inactive
outcome [4]: inactive
AC50 [5]: 7.48 µM (active) and 1.44 µM (active)
outcome [5]: inactive
AC50 [6]: 5.69 µM (active)
outcome [6]: inactive
outcome [8]: inactive
outcome [9]: inactive
outcome [10]: inactive
AC50 [11]: 5.47 µM (active)
outcome [11]: inactive
outcome [12]: inactive
outcome [13]: inactive
outcome [14]: inactive
outcome [15]: inactive
outcome [16]: inactive

CCc1nn(C)c(C(=O)NCc2ccc(C(C)(C)C)cc2)c1Cl
outcome [1]: inactive
AC50 [2]: 46.1 µM (active)
AC50 [3]: 46.1 µM (active)
AC50 [4]: 76.6 µM (active)
outcome [5]: inactive
AC50 [6]: 6 µM (active)
outcome [8]: inactive
AC50 [9]: 4.39 µM (active)
outcome [10]: inactive
AC50 [11]: 5.67 µM (active)
outcome [12]: inactive
outcome [13]: inactive
outcome [14]: inactive
outcome [15]: inactive
outcome [16]: inactive

CC(Oc1ccc(Cl)cc1Cl)C(=O)O (stereo unspecified)
outcome [1]: inactive
outcome [2]: inactive
outcome [3]: inactive
outcome [4]: inactive
outcome [5]: inactive
outcome [6]: inactive
outcome [8]: inactive
outcome [18]: inactive
outcome [10]: inactive
outcome [11]: inactive
outcome [12]: inactive
outcome [14]: inactive
outcome [15]: inactive
outcome [16]: inactive

CON(C)C(=O)Nc1ccc(Cl)c(Cl)c1
outcome [1]: inactive
outcome [2]: inactive
outcome [3]: inactive
outcome [4]: inactive
outcome [5]: inactive
outcome [6]: inactive
outcome [8]: inactive
outcome [9]: inactive
outcome [10]: inactive
outcome [11]: inactive
outcome [12]: inactive
outcome [13]: inactive
outcome [14]: inactive
outcome [15]: inactive
outcome [16]: inactive

C=CC1(C)OC(=O)N(c2cc(Cl)cc(Cl)c2)C1=O (stereo unspecified)
outcome [1]: inactive
outcome [2]: inactive
outcome [3]: inactive
outcome [4]: inactive
outcome [5]: inactive
outcome [6]: inactive
outcome [8]: inactive
outcome [9]: inactive
outcome [10]: inactive
outcome [11]: inactive
outcome [12]: inactive
outcome [13]: inactive
outcome [14]: inactive
outcome [15]: inactive
outcome [16]: inactive
outcome [19]: inactive

CCCCNC(=O)OCC#CI
AC50 [1]: 59.5 µM (active) and 78 µM (active)
AC50 [2]: 35.9 µM (active)
outcome [2]: inactive
outcome [3]: inactive
AC50 [4]: 12.8 µM (active)
outcome [4]: inactive
AC50 [5]: 24 µM (active)
outcome [6]: inactive
outcome [7]: inactive
outcome [8]: inactive
outcome [9]: inactive
outcome [10]: inactive
outcome [11]: inactive
outcome [12]: inactive
outcome [13]: inactive
outcome [14]: inactive
outcome [15]: inactive
outcome [16]: inactive

N#Cc1nn(-c2c(Cl)cc(C(F)(F)F)cc2Cl)c(N)c1S(=O)C(F)(F)F (stereo unspecified)
outcome [1]: inactive
outcome [2]: inactive
outcome [17]: inactive
outcome [3]: inactive
outcome [4]: inactive
outcome [5]: inactive
AC50 [6]: 0.0235 µM (active)
outcome [8]: inactive
outcome [9]: inactive
outcome [10]: inactive
outcome [11]: inactive
outcome [12]: inactive
outcome [20]: inactive
outcome [14]: inactive
outcome [15]: inactive
outcome [16]: inactive

O=C(O)COc1nc(Cl)c(Cl)cc1Cl
outcome [1]: inactive
outcome [2]: inactive
outcome [3]: inactive
outcome [4]: inactive
outcome [5]: inactive
outcome [6]: inactive
outcome [8]: inactive
outcome [9]: inactive
outcome [10]: inactive
outcome [11]: inactive
outcome [12]: inactive
outcome [13]: inactive
outcome [14]: inactive
outcome [15]: inactive
outcome [16]: inactive

Cc1cc(Cl)ccc1OCC(=O)O
outcome [1]: inactive
outcome [2]: inactive
outcome [3]: inactive
outcome [4]: inactive
outcome [5]: inactive
outcome [6]: inactive
outcome [7]: inactive
outcome [8]: inactive
outcome [9]: inactive
outcome [10]: inactive
outcome [11]: inactive
outcome [12]: inactive
outcome [13]: inactive
outcome [14]: inactive
outcome [15]: inactive
